The source of these data is PMC7862700, “An all-to-all approach to the identification of sequence-specific readers for epigenetic DNA modifications on cytosine”.

Holding throughout (assay): DAPPL (digital affinity profiling via proximity ligation, sequencing); 10 mM Tris-HCl pH 7.5, 50 mM NaCl, 1 mM DTT, 4% glycerol, room temperature, 30 min; GST-TFs on glutathione beads, 16-mer random dsDNA library, 0.1% formaldehyde crosslink after washing; high values mean tight binding
One assay deals with T1, FLI1 (Homo sapiens, UniProt Q01543 1-452).
T1 sequence: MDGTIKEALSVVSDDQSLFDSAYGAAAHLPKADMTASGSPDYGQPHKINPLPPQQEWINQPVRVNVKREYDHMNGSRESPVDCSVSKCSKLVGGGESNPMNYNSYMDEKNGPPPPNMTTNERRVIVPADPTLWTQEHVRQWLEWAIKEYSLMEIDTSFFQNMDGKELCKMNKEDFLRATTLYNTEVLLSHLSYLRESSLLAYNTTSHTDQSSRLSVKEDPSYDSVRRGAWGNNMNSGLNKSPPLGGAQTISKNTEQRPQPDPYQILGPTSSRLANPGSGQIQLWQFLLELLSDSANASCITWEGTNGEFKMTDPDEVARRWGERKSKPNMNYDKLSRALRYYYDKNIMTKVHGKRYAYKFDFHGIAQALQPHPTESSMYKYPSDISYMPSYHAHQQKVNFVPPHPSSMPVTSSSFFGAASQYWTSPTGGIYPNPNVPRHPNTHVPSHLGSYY
To be noted: protein: recombinant; tags: N-terminal GST; dsDNA, one strand shown. A digest of the protocol: (§1)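 Sequencing on an Illumina NextSeq500 followed washing, crosslinking with 0.1% formaldehyde, proximity ligation (BsaI/T4 ligase, 1 h, 37 °C) and PCR amplification of pools that had been incubated for 30 min at room temperature with 200 nmole of a random double-stranded 16-mer DNA library in Tris/NaCl/DTT/glycerol buffer. Each pool held DNA-barcoded human transcription factors, expressed in yeast as GST fusions and captured on glutathione beads, plus a tag-only sample. Binding signal is a hexamer's read frequency for a factor divided by its frequency in the tag-only sample.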

The target in the next assay is T2, ELK1 (Homo sapiens, UniProt P19419 1-428).
T2 sequence: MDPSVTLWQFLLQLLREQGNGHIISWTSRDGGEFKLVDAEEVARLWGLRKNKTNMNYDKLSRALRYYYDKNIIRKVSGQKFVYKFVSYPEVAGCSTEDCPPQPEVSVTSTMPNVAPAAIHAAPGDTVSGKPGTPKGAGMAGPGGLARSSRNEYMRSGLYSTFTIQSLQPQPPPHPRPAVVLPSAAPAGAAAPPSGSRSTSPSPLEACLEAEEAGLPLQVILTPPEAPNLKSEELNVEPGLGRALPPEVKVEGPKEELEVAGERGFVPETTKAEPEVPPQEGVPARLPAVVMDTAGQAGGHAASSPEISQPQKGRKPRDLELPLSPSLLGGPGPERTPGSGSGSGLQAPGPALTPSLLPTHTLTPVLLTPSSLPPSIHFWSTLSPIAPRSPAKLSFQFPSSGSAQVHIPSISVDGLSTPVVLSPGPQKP
To be noted: protein: recombinant; tags: N-terminal GST; dsDNA, one strand shown. A digest of the protocol:
as §1

In another assay the target is T3, GABPA (Homo sapiens, UniProt Q06546 1-454).
T3 sequence: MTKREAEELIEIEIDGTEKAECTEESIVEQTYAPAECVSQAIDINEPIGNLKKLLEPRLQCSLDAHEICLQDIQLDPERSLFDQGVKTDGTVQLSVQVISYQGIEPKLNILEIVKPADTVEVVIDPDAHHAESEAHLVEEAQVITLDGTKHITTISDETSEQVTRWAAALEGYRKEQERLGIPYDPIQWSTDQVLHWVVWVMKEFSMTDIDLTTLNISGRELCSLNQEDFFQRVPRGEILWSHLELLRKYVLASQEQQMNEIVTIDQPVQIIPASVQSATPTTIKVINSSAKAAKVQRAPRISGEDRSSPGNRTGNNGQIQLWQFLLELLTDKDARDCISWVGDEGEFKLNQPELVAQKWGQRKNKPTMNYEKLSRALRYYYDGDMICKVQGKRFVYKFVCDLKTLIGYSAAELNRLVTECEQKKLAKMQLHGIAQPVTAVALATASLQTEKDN
The settings on record: protein: recombinant; tags: N-terminal GST; dsDNA, one strand shown. The essentials: as §1

For the next assay, the target named is T4, ERG (Homo sapiens, UniProt P11308 1-479).
T4 sequence: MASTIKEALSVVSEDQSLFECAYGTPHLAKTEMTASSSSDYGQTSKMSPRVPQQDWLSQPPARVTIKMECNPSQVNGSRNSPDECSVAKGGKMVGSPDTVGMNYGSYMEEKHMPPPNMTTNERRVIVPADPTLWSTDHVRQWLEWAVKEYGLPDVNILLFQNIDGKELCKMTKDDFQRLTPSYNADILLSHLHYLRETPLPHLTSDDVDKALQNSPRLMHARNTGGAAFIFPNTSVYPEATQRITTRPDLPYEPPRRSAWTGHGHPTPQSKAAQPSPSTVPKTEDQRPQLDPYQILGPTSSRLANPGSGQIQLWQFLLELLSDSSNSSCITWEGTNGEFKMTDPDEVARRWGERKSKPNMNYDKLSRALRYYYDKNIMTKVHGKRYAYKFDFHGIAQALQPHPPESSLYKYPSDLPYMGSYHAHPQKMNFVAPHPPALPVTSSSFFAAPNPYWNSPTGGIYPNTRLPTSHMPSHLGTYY
To be noted: protein: recombinant; tags: N-terminal GST; dsDNA, one strand shown. A digest of the protocol:
as §1

The target in another assay is ELF1 (Homo sapiens, UniProt P32519 1-619). The settings on record: protein: recombinant; tags: N-terminal GST; dsDNA, one strand shown. A digest of the protocol:
as §1

In another assay the target is T5, EHF (Homo sapiens, UniProt Q9NZC4 1-300).
T5 sequence: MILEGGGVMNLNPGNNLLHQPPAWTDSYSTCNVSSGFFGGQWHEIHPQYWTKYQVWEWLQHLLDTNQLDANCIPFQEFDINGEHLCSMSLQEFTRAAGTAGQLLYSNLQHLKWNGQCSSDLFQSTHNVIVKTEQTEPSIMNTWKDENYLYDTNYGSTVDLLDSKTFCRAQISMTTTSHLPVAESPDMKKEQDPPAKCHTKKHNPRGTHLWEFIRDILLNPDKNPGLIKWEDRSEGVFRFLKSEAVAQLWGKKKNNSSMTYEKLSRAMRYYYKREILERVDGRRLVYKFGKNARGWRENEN
The settings on record: protein: recombinant; tags: N-terminal GST; dsDNA, one strand shown. A digest of the protocol:
as §1

The target of the next assay is SPI1 (Homo sapiens, UniProt P17947 1-270). The settings on record: protein: recombinant; tags: N-terminal GST; dsDNA, one strand shown. A digest of the protocol: as §1
Another assay deals with SPIB (Homo sapiens, UniProt Q01892 1-262). The settings on record: protein: recombinant; tags: N-terminal GST; dsDNA, one strand shown. The essentials: as §1
Sequence of SPIB (Q01892 whole entry): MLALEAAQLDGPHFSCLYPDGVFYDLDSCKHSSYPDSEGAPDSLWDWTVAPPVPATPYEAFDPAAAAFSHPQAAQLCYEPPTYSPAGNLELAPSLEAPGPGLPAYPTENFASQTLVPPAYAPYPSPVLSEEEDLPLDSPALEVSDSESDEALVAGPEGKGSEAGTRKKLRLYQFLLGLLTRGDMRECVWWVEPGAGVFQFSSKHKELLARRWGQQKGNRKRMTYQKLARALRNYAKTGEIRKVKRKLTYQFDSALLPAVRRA
In a further assay the target is T6, ELK3 (Homo sapiens, UniProt P41970 1-407).
T6 sequence: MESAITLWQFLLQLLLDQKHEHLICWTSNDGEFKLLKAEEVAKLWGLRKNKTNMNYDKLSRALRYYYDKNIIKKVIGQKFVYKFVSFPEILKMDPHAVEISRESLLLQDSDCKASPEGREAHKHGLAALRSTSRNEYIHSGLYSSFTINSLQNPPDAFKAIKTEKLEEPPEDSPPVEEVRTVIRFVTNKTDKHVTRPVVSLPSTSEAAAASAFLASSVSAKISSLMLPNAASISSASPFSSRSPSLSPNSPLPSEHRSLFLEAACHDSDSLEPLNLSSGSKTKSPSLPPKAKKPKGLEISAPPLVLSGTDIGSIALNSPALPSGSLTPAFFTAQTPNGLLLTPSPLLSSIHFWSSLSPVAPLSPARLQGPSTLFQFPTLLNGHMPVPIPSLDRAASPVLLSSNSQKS
The settings on record: protein: recombinant; tags: N-terminal GST; dsDNA, one strand shown. The essentials:
as §1

The target of another assay is T7, FEV (Homo sapiens, UniProt Q99581 1-238).
T7 sequence: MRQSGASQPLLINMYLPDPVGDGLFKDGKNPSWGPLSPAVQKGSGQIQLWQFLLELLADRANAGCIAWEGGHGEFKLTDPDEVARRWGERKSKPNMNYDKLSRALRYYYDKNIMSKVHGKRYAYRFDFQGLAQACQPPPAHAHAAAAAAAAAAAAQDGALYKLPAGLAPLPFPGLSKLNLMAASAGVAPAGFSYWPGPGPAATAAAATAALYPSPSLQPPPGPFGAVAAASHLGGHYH
The settings on record: protein: recombinant; tags: N-terminal GST; dsDNA, one strand shown. The essentials:
as §1

A further assay concerns the target ETV5 (Homo sapiens, UniProt P41161 1-510). The settings on record: protein: recombinant; tags: N-terminal GST; dsDNA, one strand shown. The essentials: as §1
For another assay, the target named is HSF1 (Homo sapiens, UniProt Q00613 1-529). The settings on record: protein: recombinant; tags: N-terminal GST; chain copies: 3; dsDNA, one strand shown. A digest of the protocol: as §1
Sequence of HSF1 (Q00613 whole entry): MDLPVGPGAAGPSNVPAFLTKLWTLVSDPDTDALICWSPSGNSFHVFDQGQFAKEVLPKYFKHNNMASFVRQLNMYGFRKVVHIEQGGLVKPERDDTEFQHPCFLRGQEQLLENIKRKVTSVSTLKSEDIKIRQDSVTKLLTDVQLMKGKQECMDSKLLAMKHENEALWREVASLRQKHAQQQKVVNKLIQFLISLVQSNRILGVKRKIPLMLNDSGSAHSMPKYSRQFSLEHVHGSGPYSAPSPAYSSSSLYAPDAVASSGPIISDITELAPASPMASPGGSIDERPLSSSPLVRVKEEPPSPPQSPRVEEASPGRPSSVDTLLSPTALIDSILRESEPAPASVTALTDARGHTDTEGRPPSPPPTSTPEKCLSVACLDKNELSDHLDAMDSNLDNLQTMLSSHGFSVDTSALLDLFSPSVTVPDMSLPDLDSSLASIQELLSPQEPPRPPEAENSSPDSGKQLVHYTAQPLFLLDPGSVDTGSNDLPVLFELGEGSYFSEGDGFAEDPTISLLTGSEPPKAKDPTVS
A further assay addresses T8, SPIC (Homo sapiens, UniProt Q8N5J4 1-248).
T8 sequence: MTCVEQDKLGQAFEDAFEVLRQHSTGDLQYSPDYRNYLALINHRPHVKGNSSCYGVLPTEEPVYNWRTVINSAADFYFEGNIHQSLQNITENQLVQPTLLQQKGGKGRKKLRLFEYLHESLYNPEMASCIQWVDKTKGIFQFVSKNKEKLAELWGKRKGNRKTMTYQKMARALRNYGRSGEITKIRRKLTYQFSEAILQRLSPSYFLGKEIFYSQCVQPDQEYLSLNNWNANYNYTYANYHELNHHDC
The settings on record: protein: recombinant; tags: N-terminal GST; dsDNA, one strand shown. The essentials:
as §1

The next assay concerns the target ELF4 (Homo sapiens, UniProt Q99607 1-663). To be noted: protein: recombinant; tags: N-terminal GST; dsDNA, one strand shown. The essentials: as §1
A further assay has as its target T9, ELK4 (Homo sapiens, UniProt P28324-2 1-405).
T9 sequence: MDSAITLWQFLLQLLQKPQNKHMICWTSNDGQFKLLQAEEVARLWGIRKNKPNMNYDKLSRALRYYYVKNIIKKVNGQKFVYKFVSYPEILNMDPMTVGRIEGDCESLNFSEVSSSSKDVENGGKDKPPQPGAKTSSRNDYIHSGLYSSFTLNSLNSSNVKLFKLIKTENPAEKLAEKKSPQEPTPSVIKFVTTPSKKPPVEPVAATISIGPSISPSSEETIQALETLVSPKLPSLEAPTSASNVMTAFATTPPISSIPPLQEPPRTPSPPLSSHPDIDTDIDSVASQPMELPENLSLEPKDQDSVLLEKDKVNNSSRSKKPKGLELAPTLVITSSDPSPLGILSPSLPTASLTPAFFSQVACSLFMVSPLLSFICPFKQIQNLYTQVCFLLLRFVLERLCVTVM
The settings on record: protein: recombinant; tags: N-terminal GST; dsDNA, one strand shown. A digest of the protocol:
as §1

Another assay deals with T10, ETV2 (Homo sapiens, UniProt O00321 1-342).
T10 sequence: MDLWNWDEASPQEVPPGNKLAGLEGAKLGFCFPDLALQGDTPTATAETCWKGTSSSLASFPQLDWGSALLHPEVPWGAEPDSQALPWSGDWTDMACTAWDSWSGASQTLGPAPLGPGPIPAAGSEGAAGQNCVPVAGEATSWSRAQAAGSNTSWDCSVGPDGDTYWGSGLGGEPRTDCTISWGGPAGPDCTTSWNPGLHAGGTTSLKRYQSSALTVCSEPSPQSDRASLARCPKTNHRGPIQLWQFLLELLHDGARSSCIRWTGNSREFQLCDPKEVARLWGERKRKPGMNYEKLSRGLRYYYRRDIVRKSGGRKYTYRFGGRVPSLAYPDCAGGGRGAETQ
The settings on record: protein: recombinant; tags: N-terminal GST; dsDNA, one strand shown. A digest of the protocol: as §1

The target in another assay is T11, ELF3 (Homo sapiens, UniProt P78545 1-371).
T11 sequence: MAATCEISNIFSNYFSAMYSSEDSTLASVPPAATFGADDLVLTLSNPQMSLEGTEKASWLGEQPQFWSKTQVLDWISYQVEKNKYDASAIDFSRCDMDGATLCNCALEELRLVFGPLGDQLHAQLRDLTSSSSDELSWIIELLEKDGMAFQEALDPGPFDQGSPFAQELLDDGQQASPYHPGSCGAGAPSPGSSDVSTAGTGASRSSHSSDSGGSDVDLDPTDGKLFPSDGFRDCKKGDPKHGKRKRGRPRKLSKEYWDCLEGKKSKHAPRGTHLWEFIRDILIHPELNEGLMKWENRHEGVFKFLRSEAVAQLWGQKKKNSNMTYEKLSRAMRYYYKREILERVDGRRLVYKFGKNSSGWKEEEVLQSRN
To be noted: protein: recombinant; tags: N-terminal GST; dsDNA, one strand shown. A digest of the protocol:
as §1

The next assay deals with ETV1 (Homo sapiens, UniProt P50549 1-477). To be noted: protein: recombinant; tags: N-terminal GST; dsDNA, one strand shown. A digest of the protocol:
as §1

Sequence of ETV5 (P41161 whole entry): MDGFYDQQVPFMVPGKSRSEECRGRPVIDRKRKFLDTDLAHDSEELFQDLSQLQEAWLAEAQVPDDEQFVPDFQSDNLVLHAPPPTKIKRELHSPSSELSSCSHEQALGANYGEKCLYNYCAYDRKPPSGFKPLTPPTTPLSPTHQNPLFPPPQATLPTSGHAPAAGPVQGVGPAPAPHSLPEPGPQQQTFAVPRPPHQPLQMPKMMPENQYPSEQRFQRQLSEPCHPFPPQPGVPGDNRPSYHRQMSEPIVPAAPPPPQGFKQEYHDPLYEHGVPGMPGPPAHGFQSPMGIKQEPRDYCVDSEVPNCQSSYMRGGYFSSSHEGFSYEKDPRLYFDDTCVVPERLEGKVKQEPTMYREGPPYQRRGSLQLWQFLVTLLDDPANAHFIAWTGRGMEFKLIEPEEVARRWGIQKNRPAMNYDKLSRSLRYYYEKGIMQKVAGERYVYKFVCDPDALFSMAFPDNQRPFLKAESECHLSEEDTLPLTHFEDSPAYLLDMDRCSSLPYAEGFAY
Sequence of ETV1 (P50549 whole entry): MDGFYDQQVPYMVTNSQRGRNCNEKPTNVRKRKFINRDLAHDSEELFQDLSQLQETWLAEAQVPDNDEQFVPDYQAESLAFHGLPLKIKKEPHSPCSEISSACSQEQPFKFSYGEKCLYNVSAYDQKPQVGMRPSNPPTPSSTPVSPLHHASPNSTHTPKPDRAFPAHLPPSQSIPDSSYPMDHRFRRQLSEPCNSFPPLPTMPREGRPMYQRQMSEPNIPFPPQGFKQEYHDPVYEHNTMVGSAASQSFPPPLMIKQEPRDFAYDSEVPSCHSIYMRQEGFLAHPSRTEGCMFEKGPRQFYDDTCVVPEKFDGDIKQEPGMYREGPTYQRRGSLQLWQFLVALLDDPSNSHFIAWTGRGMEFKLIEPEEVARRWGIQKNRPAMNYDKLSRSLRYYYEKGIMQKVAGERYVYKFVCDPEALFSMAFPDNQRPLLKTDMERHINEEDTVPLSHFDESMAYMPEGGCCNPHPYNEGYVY
Sequence of ELF1 (P32519 whole entry): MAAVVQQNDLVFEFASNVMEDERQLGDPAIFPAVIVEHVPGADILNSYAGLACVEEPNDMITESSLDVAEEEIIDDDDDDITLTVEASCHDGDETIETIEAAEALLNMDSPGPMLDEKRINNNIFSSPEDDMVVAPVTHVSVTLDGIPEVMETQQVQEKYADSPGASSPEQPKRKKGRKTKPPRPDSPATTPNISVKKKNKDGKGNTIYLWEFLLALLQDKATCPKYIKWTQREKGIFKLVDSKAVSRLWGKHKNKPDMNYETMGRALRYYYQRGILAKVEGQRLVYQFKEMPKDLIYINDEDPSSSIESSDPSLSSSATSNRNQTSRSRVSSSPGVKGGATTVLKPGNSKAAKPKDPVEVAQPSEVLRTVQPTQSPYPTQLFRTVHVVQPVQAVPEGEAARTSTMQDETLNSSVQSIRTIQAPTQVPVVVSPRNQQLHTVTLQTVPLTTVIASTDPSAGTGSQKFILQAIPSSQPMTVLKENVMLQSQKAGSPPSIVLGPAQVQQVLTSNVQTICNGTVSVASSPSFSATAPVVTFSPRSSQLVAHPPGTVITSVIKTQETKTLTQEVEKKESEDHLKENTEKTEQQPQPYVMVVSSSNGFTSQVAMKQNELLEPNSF
Sequence of ELF4 (Q99607 whole entry): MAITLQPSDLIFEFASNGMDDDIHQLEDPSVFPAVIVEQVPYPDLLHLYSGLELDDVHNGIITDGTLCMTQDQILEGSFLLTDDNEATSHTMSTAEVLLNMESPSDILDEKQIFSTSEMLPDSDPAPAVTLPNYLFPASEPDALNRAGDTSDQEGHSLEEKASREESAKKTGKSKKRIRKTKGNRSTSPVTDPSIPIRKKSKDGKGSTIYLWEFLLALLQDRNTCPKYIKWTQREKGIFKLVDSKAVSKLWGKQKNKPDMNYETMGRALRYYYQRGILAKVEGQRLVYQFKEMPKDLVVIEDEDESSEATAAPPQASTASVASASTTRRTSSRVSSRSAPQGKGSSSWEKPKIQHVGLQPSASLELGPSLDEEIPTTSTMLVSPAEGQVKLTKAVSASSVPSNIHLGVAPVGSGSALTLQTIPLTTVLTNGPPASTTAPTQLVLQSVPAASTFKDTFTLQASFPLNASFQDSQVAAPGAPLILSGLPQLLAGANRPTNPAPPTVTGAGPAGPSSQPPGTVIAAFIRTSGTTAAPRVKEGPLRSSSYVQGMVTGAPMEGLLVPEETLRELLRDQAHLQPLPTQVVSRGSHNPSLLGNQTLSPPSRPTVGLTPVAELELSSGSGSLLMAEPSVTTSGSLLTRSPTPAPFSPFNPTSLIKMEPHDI

Take AACAGC: the binding signal with FLI1 is 1.1 fold enrichment (6-mer frequency, TF over GST control); with ELK1 it was 1.1 fold enrichment (6-mer frequency, TF over GST control); with GABPA it was 1.17 fold enrichment (6-mer frequency, TF over GST control); with ERG it was 1.13 fold enrichment (6-mer frequency, TF over GST control); with ELF1, 1.12 fold enrichment (6-mer frequency, TF over GST control); in the assay with EHF, 1.16 fold enrichment (6-mer frequency, TF over GST control). Also, the binding signal was 1.11 fold enrichment (6-mer frequency, TF over GST control) with SPI1; 1.13 fold enrichment (6-mer frequency, TF over GST control) in the assay with SPIB; 1.17 fold enrichment (6-mer frequency, TF over GST control) with ELK3; 1.14 fold enrichment (6-mer frequency, TF over GST control) in the assay with FEV; 1.09 fold enrichment (6-mer frequency, TF over GST control) with ETV5; 1 fold enrichment (6-mer frequency, TF over GST control) with HSF1. Also, the binding signal with SPIC was 1.05 fold enrichment (6-mer frequency, TF over GST control); with ELF4 it was 1.15 fold enrichment (6-mer frequency, TF over GST control); with ELK4, 1.2 fold enrichment (6-mer frequency, TF over GST control); in the assay with ETV2, 1.12 fold enrichment (6-mer frequency, TF over GST control); in the assay with ELF3, 1.1 fold enrichment (6-mer frequency, TF over GST control); with ETV1, 1.11 fold enrichment (6-mer frequency, TF over GST control).
